# This is part of a sample that, as a whole, favours compounds with a hit. Of some 83,000 tested, about 20% had one in any assay.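 Cell lines were cultured in 96-well plates, exposed to a single compound concentration, and assessed for percent growth 48 hours later.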 Unmarked numbers belong to inactive results. Calls of active or inactive are those of the source. The calls were made as follows: active = growth percent below 10; inactive = the rest.
# Key:
# Test in all cases: NCI-60 one-dose screen, 48 h (100 = growth as untreated, 0 = no growth, -100 = all killed)
# Details in all cases: 10 µM unless noted
# T-47D breast = test system: T-47D breast
# BT-549 breast = test system: BT-549 breast
# MDA-MB-435 melanoma = test system: MDA-MB-435 melanoma
# SW-620 colon = test system: SW-620 colon
# MCF7 breast = test system: MCF7 breast
# HCT-116 colon = test system: HCT-116 colon
# HCC-2998 colon = test system: HCC-2998 colon
# KM12 colon = test system: KM12 colon
SMILES,growth (T-47D breast),growth (BT-549 breast),growth (MDA-MB-435 melanoma),growth (SW-620 colon),growth (MCF7 breast),growth (HCT-116 colon),growth (HCC-2998 colon),growth (KM12 colon)
Cc1nn(-c2ccccc2)c(Cl)c1/C=C(/NC(=O)c1ccccc1)c1nc2ccccc2[nH]1,86.7%,93.5%,91.5%,105%,93.1%,86.6%,131%,107%
CS(=O)c1cccc(-c2ccc3nc(N)n(-c4ccc(C(F)(F)F)cc4)c(=O)c3c2)c1 (stereo unspecified),77.1%,99.4%,105%,103%,104%,100%,106%,98.5%
CNC(=O)CCN1CCN(CC/C=C2\c3ccccc3Sc3ccc(Cl)cc32)CC1,85%,91.5%,72.3%,86.9%,73.2%,68.8%,83.6%,62.3%
COc1ccc2oc3c(C)c4c(c(C)c3c2c1)C(=O)N(Cc1ccccc1)C4=O,95%,96.1%,99.2%,78.3%,95.5%,65.5%,102%,97.4%
O=C(Nc1ccc(Cl)cc1)Nc1ccc(Cl)c(C(F)(F)F)c1,-5.38% (active),14.4%,-5.12% (active),5.74% (active),9.91% (active),2.77% (active),-34.8% (active),3% (active)
O=C(/C=C/c1ccco1)c1ccc(Nc2nc(Nc3ccc(F)cc3)nc(Nc3ccc(Cl)cc3)n2)cc1,46.6%,78.7%,88.5%,84.4%,33.4%,62.5%,54.8%,65.2%
COC(=O)[C@]12CC[C@@H](C)[C@H](C)[C@@H]1C1=CC[C@@H]3[C@@]4(C)C(C=O)=C[C@@](C)(CO)[C@@H]4[C@H](O)C[C@@]3(C)[C@]1(C)CC2,-19.8% (active),-15.6% (active),-16% (active),-1.77% (active),3.73% (active),-81.4% (active),-79.2% (active),1.71% (active)
CCCCCCCCCOc1c(OC)cc(C2CC(=O)Nc3c2c(C)nn3-c2nc3ccccc3[nH]2)cc1OC (stereo unspecified),-11% (active),-16.7% (active),-47.4% (active),-29.2% (active),4.28% (active),0.609% (active),10%,-53.1% (active)
CN(c1ccccc1)c1ccc2c(c1)OCCC21CC1Nc1cnccc1C(=O)O (stereo unspecified),72.6%,64.8%,82.6%,80.2%,65.8%,33%,68.2%,64.2%
CC(CCc1ccc(Cl)c(Cl)c1)NCc1ccc(C(C)(C)C)cc1 (stereo unspecified),67.7%,68.9%,93.1%,80.2%,80.8%,79.1%,-18.4% (active),89.2%
C[C@H](NC(=O)[C@@H]1CSSC[C@@H](NC(=O)c2nc3ccccc3cc2O)C(=O)NCC(=O)N1C)c1ccccc1,-35.6% (active),44.3%,23.9%,-35.4% (active),-2.09% (active),12.8%,55.1%,19.8%
O=C(Nc1ccc(-n2cc(-c3ccncc3)c(-c3ccc(Cl)c(O)c3)n2)cc1)N1CCOCC1,83.9%,100%,104%,113%,101%,94.8%,109%,100%
COC1=C(OC)C(=O)C(OC)=C(OC)C1=O,94.2%,101%,103%,101%,99.5%,98.6%,89.3%,100%
CCCCCCCC/C=C\CCCCCCCCOc1ccccc1CC(=O)NCC[N+](C)(C)C,94.4%,77.4%,95.6%,69.5%,73%,65.8%,33.7%,36.4%
Cc1ccc2nc3ccccc3c(NCc3ccccc3)c2c1,63.6%,69%,58.2%,24.3%,11.2%,9.4% (active),-21.4% (active),56.3%
CCCCCCCCCCCCCCCCCCOc1ccccc1CC(=O)OCCC[N+](C)(C)C,72.3%,102%,58.3%,40%,46.5%,64%,37.2%,76.1%

SMILES,growth (T-47D breast),growth (BT-549 breast),growth (MDA-MB-435 melanoma),growth (SW-620 colon),growth (MCF7 breast),growth (HCT-116 colon),growth (HCC-2998 colon),growth (KM12 colon)
COc1cc(C(=O)/C=C/c2c(C(F)(F)F)nc3sccn23)cc(OC)c1OC,-22.7% (active),-14.2% (active),12.6%,-21.2% (active),6.82% (active),-85.3% (active),-0.607% (active),-75.6% (active)
CC(=O)N1N=C(c2ccc(Nc3nc(Nc4ccc(F)cc4)nc(Nc4ccc(F)cc4)n3)cc2)CC1c1cccc([N+](=O)[O-])c1 (stereo unspecified),80.3%,102%,111%,96.9%,88.3%,92.9%,54%,104%
CN1CCN(C(=O)c2c3c(n4ccccc24)C(=O)c2ncccc2C3=O)CC1,93.3%,57.3%,76.1%,37.6%,26.9%,44.1%,70.9%,65.4%
Cc1ccc(-c2cc(-c3ccccc3C)[nH]c(=O)c2C#N)s1,86.5%,79.4%,94.9%,95.6%,89%,91.8%,111%,95.3%
COc1cccc(-c2nn(-c3ccccc3)cc2-c2ccnc(NCCNC(=O)c3ccccc3)c2)c1,19.4%,38.4%,65.4%,77.2%,62.5%,44.3%,71.2%,57.3%
COc1cccc2c1C(=O)c1c(O)c3c(c(O)c1C2=O)CC(O)(/C(C)=N/NC(=O)CCCCC(=O)N/N=C(\C)C1(O)Cc2c(O)c4c(c(O)c2C(OC2CC(N)C(O)C(C)O2)C1)C(=O)c1c(OC)cccc1C4=O)CC3OC1CC(N)C(O)C(C)O1 (stereo unspecified),-16.2% [5 µM] (active),-21.6% [5 µM] (active),-87.6% [5 µM] (active),-32.3% [5 µM] (active),2.23% [5 µM] (active),-3.01% [5 µM] (active),-53.9% [5 µM] (active),-21.6% [5 µM] (active)
COc1ccc(NC(=O)CSc2nc(C)c(C(C)=O)n2-c2ccc([N+](=O)[O-])cc2)cc1,87.8%,91.5%,93.2%,96.6%,93.9%,86.5%,105%,107%
COc1cc(/C=C/C(=O)N2CCN(C(=O)c3cc(OC)c(OC)c(OC)c3)CC2)ccc1OCCCN1C(=O)c2cccc3cccc(c23)C1=O,61.9%,108%,95.6%,100%,90.4%,81.4%,99.7%,79.6%
CCOC(=O)C/C(C)=N\NC(=O)c1ccncc1,92.1%,97.8%,91.7%,107%,93.2%,89.3%,98.7%,107%
O=C1CCc2c(sc3[nH]c(=S)n(-c4ccc(OC(F)(F)F)cc4)c(=O)c23)C1,20.3%,38%,55%,19.9%,44.5%,30.1%,28.5%,10.8%
CCCCc1ccc(Nc2ccc(Nc3ccc(CCCC)cc3S(=O)(=O)O)c3c2C(=O)c2ccccc2C3=O)c(S(=O)(=O)O)c1,106%,94%,84.6%,98.6%,86.9%,106%,117%,96.9%
CC(C)(C)CC(C)(C)Nc1c(-c2ccncc2)nc2cnccn12,86.1%,98.6%,99.2%,106%,96.5%,90.1%,116%,98.1%
O=C(COc1ccc(/C=C2\Oc3ccccc3C2=O)cc1)Nc1nc2ccccc2s1,91.4%,46.2%,65%,96.3%,120%,87.3%,107%,-28.7% (active)
Nc1n[nH]c(-c2cc(Cl)ccc2O)c1-c1ccccc1,85.3%,112%,93.6%,102%,92.7%,85.1%,86.5%,64.2%
N#Cc1c2c(nn(-c3ccccc3)c1=O)C(O)=C([N+](=O)[O-])C(c1ccccc1)C2 (stereo unspecified),35.1%,91.9%,83.1%,80.6%,24.4%,58.6%,101%,35.7%
C=CC(=O)Nc1cccc(Oc2nccc(Nc3nnc(C4CC4)s3)n2)c1,95%,101%,99.5%,93.3%,82%,101%,102%,97.5%
